Most compounds without a hit are left out; they make up all but 1.5% or so of the library.
HTT ATP protect: protects HTT-Q103 PC12 cells, measured by ATP; Potency, µM (top dose mostly 56.4 µM), hits mostly activators; PC12 HTT-Q103 induced, cytoprotection, ATP luminescence, 40 h; actives 0.14% (n = 230,000); AID 1471; also: nearly all actives have a fitted effect of over 45% in size
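Compounds added alongside 100 nM tebufenozide, which induces toxic Q103 huntingtin exon 1-GFP in stable PC12 cells; surviving cells quantified by luminescent ATP measurement. Medium: phenol red-free DMEM, 5% equine and 5% calf serum.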
NPSR antagonist: blocks cAMP signaling of the human neuropeptide S receptor; Q6W5P4; CHO-NPSR cells, cAMP TR-FRET, antagonist mode; actives 1% (n = 220,000); Potency, µM (doses to about 38.3 µM), usual class: inhibitors; also: nearly all actives have a fitted effect of over 50% in size
Target sequence (Q6W5P4 whole entry, looked up): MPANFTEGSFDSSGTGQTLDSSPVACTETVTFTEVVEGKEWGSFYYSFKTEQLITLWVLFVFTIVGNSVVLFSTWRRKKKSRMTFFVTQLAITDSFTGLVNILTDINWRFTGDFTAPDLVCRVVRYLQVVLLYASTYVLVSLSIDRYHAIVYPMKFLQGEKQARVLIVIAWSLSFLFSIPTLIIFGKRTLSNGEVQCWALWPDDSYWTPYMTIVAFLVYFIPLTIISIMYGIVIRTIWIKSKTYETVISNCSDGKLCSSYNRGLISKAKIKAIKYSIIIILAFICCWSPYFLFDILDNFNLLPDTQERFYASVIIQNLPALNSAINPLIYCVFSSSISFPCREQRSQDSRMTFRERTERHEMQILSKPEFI
Epigenetic derep: derepresses silenced GFP reporter in murine cells; Potency, µM (top dose mostly 53.9 µM), most hits filed as activators; murine LDR cells, GFP reporter derepression, 30 h; actives 0.2% (n = 280,000); also: nearly all actives have a fitted effect of over 60% in size
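Murine LDR cells carrying a silenced, genomically integrated CMV-driven GFP reporter were exposed to compound for 30 hours at 37 C. After PBS washes, GFP-positive cells (20–120 um objects) were counted by laser-scanning microplate cytometry.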
Lamin A splicing: modulators of lamin A splicing. actives 0.01% (n = 200,000). Potency, µM (doses to about 46.1 µM), most hits filed as inhibitors. HeLa LMNA splicing GFP/RFP minigene ratio, 48 h. AID 1487; active = well fitted inhibition curve with a large enough effect in the signal ratio, with a control signal flat, not every such curve was filed as active; inconclusive = small, poorly fitted or top-dose-only effect, or effect the other way, or a change in a side signal; the % refers to the signal ratio
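S3 HeLa stable clones carrying a lamin A-EGFP splicing minigene plus DsRed2 were seeded at 600 cells/well in Opti-MEM with 2% FBS, pin-dosed and incubated 48 h at 37°C. Acumen cytometry (488 nm) gave the GFP/RFP total-intensity ratio.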
HTT aggregate: mutant huntingtin aggregation inhibition; PC12 HttQ103-GFP aggregates, Acumen cytometry, 40 h; AID 1688; Potency, µM (highest dose often 46.1 µM), actives largely listed as inhibitors; actives 1.1% (n = 220,000); also: nearly all actives have a fitted effect of over 60% in size
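Huntingtin Q103 exon 1–GFP aggregates in induced PC12 cells (100 nM tebufenozide) were quantified by cytometry from lysates, with compounds dosed in titration.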
HCC4017 tox: HCC4017 cytotoxicity of epigenetic modulator hits; shares compounds with Epigenetic derep; HCC4017 NSCLC viability, CellTiter-Glo ATP luminescence, 72 h; Potency, µM (titrated, usually from 46.1 µM), usual class: cytotoxic; actives 30% (n = 45); AID 493071
H358 viab: H358 cytotoxicity of epigenetic modulator hits; H358 NSCLC viability, ATP luminescence, 72 h; shares compounds with Epigenetic derep; Potency, µM (series often up to 46.1 µM), hits mostly cytotoxic; actives 30% (n = 45)
Of the large screens only hits and unclear results are named; the others gave an inactive call (follow-up assays come after a bar, where shown). Unless noted, calls follow the shape of the dose curve; as a rule, active = well fitted curve in the direction sought with a large enough effect; inconclusive = small, poorly fitted or top-dose-only effect, or another doubt; inactive = no such curve, though single readings can be large; an effect the other way counts as inactive or inconclusive.

C[C@H]1CC[C@@H]2[C@@H](C)C(=O)O[C@H]3O[C@@]4(C)CC[C@@H]1[C@]32OO4	none (no result: NPSR antagonist, Epigenetic derep, Lamin A splicing, HTT aggregate)
CCc1cccc(NC(=O)Cn2c(=O)oc3cc(S(=O)(=O)N4CCOCC4)ccc32)c1	Lamin A splicing inconclusive, HTT aggregate 2.2µM
CCCCCC[C@H]1C(=O)O[C@@H](C)[C@H](NC(=O)c2cccc(NC=O)c2O)C(=O)O[C@@H](C)[C@@H]1OC(=O)CC(C)C	none (no result: NPSR antagonist, Epigenetic derep, Lamin A splicing, HTT aggregate)
C[C@@H]1O[C@@H](O[C@H]2C[C@@H](O)[C@]3(CO)[C@@H]4[C@@H](O)C[C@]5(C)[C@H](C6=CC(=O)OC6)CC[C@@]5(O)[C@H]4CC[C@@]3(O)C2)[C@H](O)[C@H](O)[C@@H]1O	none (no result: NPSR antagonist, Epigenetic derep, Lamin A splicing, HTT aggregate)
COc1cc2c(cc1O)CCN[C@H]2C	none (no result: NPSR antagonist, Epigenetic derep, Lamin A splicing, HTT aggregate)
CC(=O)NC1[C@H]([C@H](O)[C@H](O)CO)OC(C(=O)O)=C[C@H]1N=C(N)N (stereo partly drawn)	Lamin A splicing inconclusive (no result: NPSR antagonist, Epigenetic derep)
CCn1nc(-c2ccccc2)nc2c(=O)n(C)c(=O)nc1-2	NPSR antagonist 4µM, Epigenetic derep inconclusive, Lamin A splicing inconclusive, HTT aggregate 8.9µM
Nc1c(C(=O)NC2CCCC2)c2nc3ccccc3nc2n1CC1CCCO1 (stereo not drawn)	NPSR antagonist 13µM
CCN1C[C@@]2(C)CC[C@H](O)[C@@]34[C@@H]5C[C@H]6[C@H](O)[C@@H]5[C@](O)(C[C@@H]6OC)[C@H](C[C@@H]23)[C@H]14	none (no result: NPSR antagonist, Epigenetic derep, Lamin A splicing, HTT aggregate)
c1ccc(CNc2c3c(nc4ccccc24)CCC3)cc1	HTT aggregate 4.5µM (no result: Lamin A splicing)
Nc1c(C(=O)NCc2ccco2)c2nc3ccccc3nc2n1CCN1CCCCC1	NPSR antagonist inconclusive, Lamin A splicing inconclusive, HTT aggregate 3.2µM
CCOC(=O)c1ccc(NC(=O)c2c(O)[nH]c(=O)[nH]c2=O)cc1	Lamin A splicing inconclusive, HTT aggregate 3.5µM
CCCNC(=O)c1c(N)n(Cc2ccco2)c2nc3ccccc3nc12	NPSR antagonist inconclusive
Cc1cc(OC(=O)c2ccco2)c2c3c(c(=O)oc2c1)CCCC3	Lamin A splicing inconclusive, HTT aggregate 13µM
CC(C)CCNC(=O)c1c(N)n(Cc2ccc3c(c2)OCO3)c2nc3ccccc3nc12	NPSR antagonist inconclusive, Epigenetic derep inconclusive, HTT aggregate inconclusive
C[C@@]12CC[C@H](O)C[C@@H]1CC[C@H]1[C@H]2C[C@@H](O)[C@]2(C)[C@@H](C3=CC(=O)OC3)CC[C@@]12O	none (no result: NPSR antagonist, Epigenetic derep, Lamin A splicing, HTT aggregate)
OCCNc1c2c(nc3ccccc13)CCCC2	none
Nc1c(C(=O)NCC2CCCO2)c2nc3ccccc3nc2n1Cc1ccco1 (stereo not drawn)	Epigenetic derep 25µM (no result: Lamin A splicing)
Cc1cc(OC(=O)c2cccs2)c2c3c(c(=O)oc2c1)CCCC3	Lamin A splicing inconclusive, HTT aggregate 25µM
CCOC(=O)c1ccc(NC(=O)c2cccn(Cc3ccc(C)cc3)c2=O)cc1	none (no result: HTT ATP protect, NPSR antagonist, HTT aggregate)
COc1cc([C@@H](O)CN)ccc1O	none (no result: NPSR antagonist, Epigenetic derep, Lamin A splicing, HTT aggregate)
C=C[C@@H]1CN2CC[C@H]1C[C@H]2[C@@H](O)c1ccnc2ccccc12	none (no result: NPSR antagonist, Epigenetic derep, Lamin A splicing, HTT aggregate)
Nc1ccc(Br)cc1C(=O)c1ccccc1	none
CC(C)[C@@]1(NC(=O)[C@H]2C[C@H]3c4cccc5[nH]cc(c45)C[C@@H]3N(C)C2)O[C@]2(O)[C@H]3CCCN3C(=O)[C@H](Cc3ccccc3)N2C1=O	none (no result: NPSR antagonist, Epigenetic derep, Lamin A splicing, HTT aggregate)
COC(=O)c1ccc(COc2cc(C)cc3oc(=O)c4c(c23)CCCC4)o1	NPSR antagonist inconclusive
Cc1ccc(N)c(C(=O)c2ccc(Br)cc2)c1	HTT aggregate 7.1µM (no result: Lamin A splicing)
NNc1c(C(N)=O)c2c(N)ncnc2n1[C@@H]1O[C@H](CO)[C@@H](O)[C@@H]1O	none (no result: NPSR antagonist, Epigenetic derep, Lamin A splicing, HTT aggregate)
c1ccc2c(c1)OCC(C1=NCCN1)O2 (stereo not drawn)	HTT ATP protect 16µM, Lamin A splicing inconclusive
CCCC[C@@H]1C[C@H]1C(NP(=O)(c1ccccc1)c1ccccc1)c1ccc(Cl)cc1 (stereo partly drawn)	none (no result: NPSR antagonist, Epigenetic derep, Lamin A splicing, HTT aggregate)
CC(C)CNC(=O)c1c(N)n(Cc2ccco2)c2nc3ccccc3nc12	NPSR antagonist 10µM
COC(=O)C1C(c2ccccc2)C2C(=O)c3c(OC)cc(OC)cc3O[C@@]12c1ccc(OC)cc1 (stereo partly drawn)	none (no result: NPSR antagonist, Lamin A splicing, HTT aggregate)
CC(C)CNC(=O)c1c(N)n(Cc2ccc3c(c2)OCO3)c2nc3ccccc3nc12	NPSR antagonist 3.2µM, HTT aggregate inconclusive
C[C@@H](CO)NC(=O)[C@H]1C=C2c3cccc4[nH]cc(c34)C[C@H]2N(C)C1	none (no result: NPSR antagonist, Epigenetic derep, Lamin A splicing, HTT aggregate)
COCCCNC(=O)c1c(NC(=O)c2ccco2)n(Cc2ccccc2)c2nc3ccccc3nc12	NPSR antagonist 13µM
Cc1cc(OCC(=O)O)c2c3c(c(=O)oc2c1)CCCC3	none
CC(C)CCn1c(N)c(C(=O)NCc2cccs2)c2nc3ccccc3nc21	Epigenetic derep inconclusive, Lamin A splicing inconclusive
Cc1c(P(=S)(c2ccccc2)c2ccccc2)[n+]2ccccc2n1C	NPSR antagonist 1.3µM
CCN(CC)c1ccc(/C=N/c2sc3c(c2C#N)C2CCN3CC2)c(O)c1	Epigenetic derep 2.8µM
CO[C@@H](C)[C@](O)(C(=O)OC1=CCN2CC[C@H](O)[C@H]12)C(C)C	none (no result: NPSR antagonist, Epigenetic derep, Lamin A splicing, HTT aggregate)
COC(=O)[C@@H]1[C@@H](O)[C@@]2(O)c3c(OC)cc(OC)cc3O[C@@]2(c2ccc(OC)cc2)[C@H]1c1ccccc1	Epigenetic derep 3.5µM (no result: NPSR antagonist, Lamin A splicing, HTT aggregate)
CN1CSC(=S)N(C)C1	Epigenetic derep 8.9µM | HCC4017 tox inconclusive | H358 viab inconclusive
Cc1nc2c(=O)n(C)c(=O)nc-2n(C)n1	NPSR antagonist inconclusive, Lamin A splicing inconclusive
CC(C)(C)NC[C@H](O)c1ccccc1Cl	none (no result: NPSR antagonist, Epigenetic derep, Lamin A splicing, HTT aggregate)
C[C@@]12CC[C@H]3[C@@H](CCC4=CC(=O)CC[C@]43C)[C@H]1CCC2=O	none (no result: NPSR antagonist, Epigenetic derep, Lamin A splicing, HTT aggregate)
COc1ccc(Cn2c(N)c(C(=O)NCc3ccco3)c3nc4ccccc4nc32)cc1OC	NPSR antagonist inconclusive, HTT aggregate inconclusive
Oc1ccc2c3c1O[C@@H]1[C@@H](O)CC[C@]4(O)[C@H](C2)N(CC2CCC2)CC[C@@]314	none (no result: NPSR antagonist, Epigenetic derep, Lamin A splicing, HTT aggregate)
CC(C)OCCCNC(=O)c1c(N)n(Cc2cccs2)c2nc3ccccc3nc12	NPSR antagonist 10µM, Lamin A splicing inconclusive, HTT aggregate 28µM
